# Measurements taken from publication PMC7862700, “An all-to-all approach to the identification of sequence-specific readers for epigenetic DNA modifications on cytosine”.
# Experiments:
# Assay in all cases: DAPPL (digital affinity profiling via proximity ligation, sequencing); 10 mM Tris-HCl pH 7.5, 50 mM NaCl, 1 mM DTT, 4% glycerol, room temperature, 30 min; GST-TFs on glutathione beads, 16-mer random dsDNA library, 0.1% formaldehyde crosslink after washing; high values mean tight binding
# [1] = target: T1, FLI1 (Homo sapiens, UniProt Q01543 1-452); details: protein: recombinant; tags: N-terminal GST; dsDNA, one strand shown
# T1 sequence: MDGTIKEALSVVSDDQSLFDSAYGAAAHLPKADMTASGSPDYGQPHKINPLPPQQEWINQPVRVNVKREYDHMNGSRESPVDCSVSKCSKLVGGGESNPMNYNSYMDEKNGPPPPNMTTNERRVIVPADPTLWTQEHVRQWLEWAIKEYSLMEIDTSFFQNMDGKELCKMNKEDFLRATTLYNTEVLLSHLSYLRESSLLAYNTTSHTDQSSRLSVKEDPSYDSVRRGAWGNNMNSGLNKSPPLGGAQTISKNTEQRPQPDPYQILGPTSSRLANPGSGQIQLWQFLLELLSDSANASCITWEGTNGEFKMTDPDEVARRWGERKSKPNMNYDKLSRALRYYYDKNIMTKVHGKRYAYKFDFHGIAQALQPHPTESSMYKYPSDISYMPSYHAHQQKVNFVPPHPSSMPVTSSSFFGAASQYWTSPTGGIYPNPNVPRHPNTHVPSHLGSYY
# How it was run: (§1)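 Human transcription factors carrying a GST fusion were produced in yeast, bound to glutathione beads, tagged with DNA barcodes and pooled together with a tag-only sample. Each pool was held with 200 nmole of a random double-stranded 16-mer DNA library in Tris/NaCl/DTT/glycerol buffer for 30 min at room temperature, then washed, crosslinked in 0.1% formaldehyde, proximity-ligated with BsaI/T4 ligase (1 h, 37 °C), PCR-amplified and sequenced on an Illumina NextSeq500. Binding signal is the read frequency of each hexamer for a given factor divided by its frequency in the tag-only sample.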
# [2] = target: T2, ELK1 (Homo sapiens, UniProt P19419 1-428); details: protein: recombinant; tags: N-terminal GST; dsDNA, one strand shown
# T2 sequence: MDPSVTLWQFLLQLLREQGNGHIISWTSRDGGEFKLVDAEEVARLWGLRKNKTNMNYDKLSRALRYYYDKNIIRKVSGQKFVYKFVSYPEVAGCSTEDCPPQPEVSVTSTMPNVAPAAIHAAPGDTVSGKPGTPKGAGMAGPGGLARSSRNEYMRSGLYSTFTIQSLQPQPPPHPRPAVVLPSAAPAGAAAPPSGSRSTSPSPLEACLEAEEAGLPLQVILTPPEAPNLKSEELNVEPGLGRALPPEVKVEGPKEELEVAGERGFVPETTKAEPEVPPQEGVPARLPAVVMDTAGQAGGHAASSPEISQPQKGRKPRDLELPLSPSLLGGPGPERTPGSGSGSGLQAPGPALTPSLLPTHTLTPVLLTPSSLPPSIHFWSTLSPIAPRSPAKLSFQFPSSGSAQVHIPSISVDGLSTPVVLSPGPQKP
# How it was run: as §1
# [3] = target: T3, GABPA (Homo sapiens, UniProt Q06546 1-454); details: protein: recombinant; tags: N-terminal GST; dsDNA, one strand shown
# T3 sequence: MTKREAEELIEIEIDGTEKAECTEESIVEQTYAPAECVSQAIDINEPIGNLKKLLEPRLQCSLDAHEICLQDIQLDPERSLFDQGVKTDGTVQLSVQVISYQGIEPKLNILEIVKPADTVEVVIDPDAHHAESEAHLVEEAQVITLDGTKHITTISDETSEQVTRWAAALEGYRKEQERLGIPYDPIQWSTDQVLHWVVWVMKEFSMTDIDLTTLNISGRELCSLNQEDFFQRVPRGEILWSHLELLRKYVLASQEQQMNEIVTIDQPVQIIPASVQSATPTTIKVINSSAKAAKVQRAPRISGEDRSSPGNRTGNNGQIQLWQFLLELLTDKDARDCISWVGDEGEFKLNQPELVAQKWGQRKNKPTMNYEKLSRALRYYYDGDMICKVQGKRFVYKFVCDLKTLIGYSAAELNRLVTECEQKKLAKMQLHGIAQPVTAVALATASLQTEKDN
# How it was run: as §1
# [4] = target: T4, ERG (Homo sapiens, UniProt P11308 1-479); details: protein: recombinant; tags: N-terminal GST; dsDNA, one strand shown
# T4 sequence: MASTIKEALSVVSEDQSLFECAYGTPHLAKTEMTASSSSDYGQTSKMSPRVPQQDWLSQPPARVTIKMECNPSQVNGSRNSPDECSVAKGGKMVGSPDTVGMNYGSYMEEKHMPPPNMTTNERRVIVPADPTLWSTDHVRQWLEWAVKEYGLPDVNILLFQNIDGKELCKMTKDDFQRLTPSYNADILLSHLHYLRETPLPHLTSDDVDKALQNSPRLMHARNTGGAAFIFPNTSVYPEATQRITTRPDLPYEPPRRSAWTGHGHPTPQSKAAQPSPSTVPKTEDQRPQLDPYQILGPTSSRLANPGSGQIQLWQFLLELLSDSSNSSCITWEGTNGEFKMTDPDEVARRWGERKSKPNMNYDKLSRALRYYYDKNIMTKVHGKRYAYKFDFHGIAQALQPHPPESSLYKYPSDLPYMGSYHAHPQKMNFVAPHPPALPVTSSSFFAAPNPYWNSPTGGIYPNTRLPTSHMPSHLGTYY
# How it was run: as §1
# [5] = target: ELF1 (Homo sapiens, UniProt P32519 1-619); details: protein: recombinant; tags: N-terminal GST; dsDNA, one strand shown
# How it was run: as §1
# [6] = target: T5, EHF (Homo sapiens, UniProt Q9NZC4 1-300); details: protein: recombinant; tags: N-terminal GST; dsDNA, one strand shown
# T5 sequence: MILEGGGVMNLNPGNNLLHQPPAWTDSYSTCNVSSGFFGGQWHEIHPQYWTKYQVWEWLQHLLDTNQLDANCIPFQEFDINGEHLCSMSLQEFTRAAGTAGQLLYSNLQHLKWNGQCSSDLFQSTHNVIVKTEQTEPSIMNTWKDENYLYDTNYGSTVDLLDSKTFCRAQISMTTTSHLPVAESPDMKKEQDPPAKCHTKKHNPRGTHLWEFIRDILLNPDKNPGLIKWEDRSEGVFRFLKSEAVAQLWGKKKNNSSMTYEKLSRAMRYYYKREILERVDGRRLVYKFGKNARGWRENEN
# How it was run: as §1
# [7] = target: SPI1 (Homo sapiens, UniProt P17947 1-270); details: protein: recombinant; tags: N-terminal GST; dsDNA, one strand shown
# How it was run: as §1
# [8] = target: SPIB (Homo sapiens, UniProt Q01892 1-262); details: protein: recombinant; tags: N-terminal GST; dsDNA, one strand shown
# How it was run: as §1
# [9] = target: T6, ELK3 (Homo sapiens, UniProt P41970 1-407); details: protein: recombinant; tags: N-terminal GST; dsDNA, one strand shown
# T6 sequence: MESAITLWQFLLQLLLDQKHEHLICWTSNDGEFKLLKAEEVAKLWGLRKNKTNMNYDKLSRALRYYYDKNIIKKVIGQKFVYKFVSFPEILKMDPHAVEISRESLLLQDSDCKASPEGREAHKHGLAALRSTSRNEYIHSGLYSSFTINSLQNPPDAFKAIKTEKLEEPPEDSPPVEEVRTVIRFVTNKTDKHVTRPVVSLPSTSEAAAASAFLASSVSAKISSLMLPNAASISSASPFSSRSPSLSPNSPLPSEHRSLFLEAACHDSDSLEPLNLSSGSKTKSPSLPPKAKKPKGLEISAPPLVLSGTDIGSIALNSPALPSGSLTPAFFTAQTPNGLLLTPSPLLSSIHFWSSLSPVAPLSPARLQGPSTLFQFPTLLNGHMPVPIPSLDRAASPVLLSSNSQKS
# How it was run: as §1
# [10] = target: T7, FEV (Homo sapiens, UniProt Q99581 1-238); details: protein: recombinant; tags: N-terminal GST; dsDNA, one strand shown
# T7 sequence: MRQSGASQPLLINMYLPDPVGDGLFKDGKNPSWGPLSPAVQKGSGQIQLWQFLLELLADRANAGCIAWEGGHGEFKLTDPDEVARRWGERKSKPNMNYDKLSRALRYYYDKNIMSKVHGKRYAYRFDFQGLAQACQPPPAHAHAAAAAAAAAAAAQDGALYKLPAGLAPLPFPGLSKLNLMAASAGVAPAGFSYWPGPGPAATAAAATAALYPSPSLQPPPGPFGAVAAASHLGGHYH
# How it was run: as §1
# [11] = target: ETV5 (Homo sapiens, UniProt P41161 1-510); details: protein: recombinant; tags: N-terminal GST; dsDNA, one strand shown
# How it was run: as §1
# [12] = target: HSF1 (Homo sapiens, UniProt Q00613 1-529); details: protein: recombinant; tags: N-terminal GST; chain copies: 3; dsDNA, one strand shown
# How it was run: as §1
# [13] = target: T8, SPIC (Homo sapiens, UniProt Q8N5J4 1-248); details: protein: recombinant; tags: N-terminal GST; dsDNA, one strand shown
# T8 sequence: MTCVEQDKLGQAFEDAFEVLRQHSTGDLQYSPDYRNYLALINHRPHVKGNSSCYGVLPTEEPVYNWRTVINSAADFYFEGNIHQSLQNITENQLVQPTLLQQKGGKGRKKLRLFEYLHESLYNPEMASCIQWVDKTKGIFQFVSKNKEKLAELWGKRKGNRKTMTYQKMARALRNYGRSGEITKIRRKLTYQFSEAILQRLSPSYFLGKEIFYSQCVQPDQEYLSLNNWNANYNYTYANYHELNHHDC
# How it was run: as §1
# [14] = target: ELF4 (Homo sapiens, UniProt Q99607 1-663); details: protein: recombinant; tags: N-terminal GST; dsDNA, one strand shown
# How it was run: as §1
# [15] = target: T9, ELK4 (Homo sapiens, UniProt P28324-2 1-405); details: protein: recombinant; tags: N-terminal GST; dsDNA, one strand shown
# T9 sequence: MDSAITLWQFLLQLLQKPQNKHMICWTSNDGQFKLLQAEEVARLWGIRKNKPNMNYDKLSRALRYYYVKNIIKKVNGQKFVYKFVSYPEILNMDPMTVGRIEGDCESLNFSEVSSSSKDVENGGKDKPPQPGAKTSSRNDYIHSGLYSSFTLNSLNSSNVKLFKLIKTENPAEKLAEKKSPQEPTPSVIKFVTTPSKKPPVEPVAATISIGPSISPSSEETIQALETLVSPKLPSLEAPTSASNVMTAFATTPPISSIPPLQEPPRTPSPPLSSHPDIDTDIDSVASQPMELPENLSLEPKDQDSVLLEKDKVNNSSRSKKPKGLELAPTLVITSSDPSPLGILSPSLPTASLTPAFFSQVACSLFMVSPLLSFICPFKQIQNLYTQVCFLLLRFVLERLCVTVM
# How it was run: as §1
# [16] = target: T10, ETV2 (Homo sapiens, UniProt O00321 1-342); details: protein: recombinant; tags: N-terminal GST; dsDNA, one strand shown
# T10 sequence: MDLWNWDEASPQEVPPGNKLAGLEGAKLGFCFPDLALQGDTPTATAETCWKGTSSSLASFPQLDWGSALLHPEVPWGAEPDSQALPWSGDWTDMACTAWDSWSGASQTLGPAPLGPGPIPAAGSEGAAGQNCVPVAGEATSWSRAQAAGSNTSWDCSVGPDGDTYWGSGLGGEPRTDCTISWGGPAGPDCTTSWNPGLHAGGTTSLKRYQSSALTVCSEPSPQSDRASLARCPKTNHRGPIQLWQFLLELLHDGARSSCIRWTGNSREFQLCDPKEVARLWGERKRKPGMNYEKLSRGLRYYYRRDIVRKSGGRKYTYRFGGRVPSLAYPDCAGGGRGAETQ
# How it was run: as §1
# [17] = target: T11, ELF3 (Homo sapiens, UniProt P78545 1-371); details: protein: recombinant; tags: N-terminal GST; dsDNA, one strand shown
# T11 sequence: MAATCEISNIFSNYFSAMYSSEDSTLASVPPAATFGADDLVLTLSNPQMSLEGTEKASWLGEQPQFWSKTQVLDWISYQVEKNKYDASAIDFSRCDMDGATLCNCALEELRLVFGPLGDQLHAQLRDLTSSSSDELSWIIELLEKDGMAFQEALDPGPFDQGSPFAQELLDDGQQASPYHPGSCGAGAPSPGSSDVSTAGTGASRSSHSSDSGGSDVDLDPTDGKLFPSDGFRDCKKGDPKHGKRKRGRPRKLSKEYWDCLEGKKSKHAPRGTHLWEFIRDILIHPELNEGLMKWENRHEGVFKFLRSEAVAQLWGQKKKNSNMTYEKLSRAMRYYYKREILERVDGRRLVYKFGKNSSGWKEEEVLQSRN
# How it was run: as §1
# [18] = target: CRX (Homo sapiens, UniProt O43186 1-299); details: protein: recombinant; tags: N-terminal GST; dsDNA, one strand shown
# How it was run: as §1
# [19] = target: ETV1 (Homo sapiens, UniProt P50549 1-477); details: protein: recombinant; tags: N-terminal GST; dsDNA, one strand shown
# How it was run: as §1
# Sequence of ETV1 (P50549 whole entry): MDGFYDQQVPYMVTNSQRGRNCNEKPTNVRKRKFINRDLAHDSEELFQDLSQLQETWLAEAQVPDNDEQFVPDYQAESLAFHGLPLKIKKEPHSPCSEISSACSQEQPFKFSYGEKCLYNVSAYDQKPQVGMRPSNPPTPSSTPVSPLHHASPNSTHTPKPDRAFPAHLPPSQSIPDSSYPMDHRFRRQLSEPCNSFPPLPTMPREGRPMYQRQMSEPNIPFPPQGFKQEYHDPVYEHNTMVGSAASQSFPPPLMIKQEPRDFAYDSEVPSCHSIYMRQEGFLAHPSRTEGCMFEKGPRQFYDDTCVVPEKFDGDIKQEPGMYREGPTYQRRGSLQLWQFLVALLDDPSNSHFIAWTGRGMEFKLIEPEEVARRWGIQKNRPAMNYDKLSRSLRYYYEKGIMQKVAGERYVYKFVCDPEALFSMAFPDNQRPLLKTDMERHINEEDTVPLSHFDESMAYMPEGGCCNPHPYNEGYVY
# Sequence of SPIB (Q01892 whole entry): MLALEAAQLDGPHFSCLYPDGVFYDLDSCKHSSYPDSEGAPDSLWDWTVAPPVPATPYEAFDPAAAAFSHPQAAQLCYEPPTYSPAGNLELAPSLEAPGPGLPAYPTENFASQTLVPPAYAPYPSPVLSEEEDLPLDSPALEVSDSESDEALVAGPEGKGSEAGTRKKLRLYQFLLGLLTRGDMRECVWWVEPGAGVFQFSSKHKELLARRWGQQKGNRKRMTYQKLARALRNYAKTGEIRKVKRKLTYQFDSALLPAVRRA
# Sequence of HSF1 (Q00613 whole entry): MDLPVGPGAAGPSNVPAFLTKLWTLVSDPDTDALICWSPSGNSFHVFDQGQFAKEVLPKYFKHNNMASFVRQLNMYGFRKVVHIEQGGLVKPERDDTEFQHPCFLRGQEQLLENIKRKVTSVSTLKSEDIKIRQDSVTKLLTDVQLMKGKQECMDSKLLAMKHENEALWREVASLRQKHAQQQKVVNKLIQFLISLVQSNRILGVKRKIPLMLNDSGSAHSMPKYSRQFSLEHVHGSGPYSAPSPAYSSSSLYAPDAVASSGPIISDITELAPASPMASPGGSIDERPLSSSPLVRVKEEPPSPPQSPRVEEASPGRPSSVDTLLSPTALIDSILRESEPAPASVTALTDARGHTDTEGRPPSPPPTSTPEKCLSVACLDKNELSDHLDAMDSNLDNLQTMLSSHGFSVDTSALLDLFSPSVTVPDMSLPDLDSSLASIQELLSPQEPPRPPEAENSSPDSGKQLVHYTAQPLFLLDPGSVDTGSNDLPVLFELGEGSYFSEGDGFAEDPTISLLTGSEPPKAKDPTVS
# Sequence of ELF4 (Q99607 whole entry): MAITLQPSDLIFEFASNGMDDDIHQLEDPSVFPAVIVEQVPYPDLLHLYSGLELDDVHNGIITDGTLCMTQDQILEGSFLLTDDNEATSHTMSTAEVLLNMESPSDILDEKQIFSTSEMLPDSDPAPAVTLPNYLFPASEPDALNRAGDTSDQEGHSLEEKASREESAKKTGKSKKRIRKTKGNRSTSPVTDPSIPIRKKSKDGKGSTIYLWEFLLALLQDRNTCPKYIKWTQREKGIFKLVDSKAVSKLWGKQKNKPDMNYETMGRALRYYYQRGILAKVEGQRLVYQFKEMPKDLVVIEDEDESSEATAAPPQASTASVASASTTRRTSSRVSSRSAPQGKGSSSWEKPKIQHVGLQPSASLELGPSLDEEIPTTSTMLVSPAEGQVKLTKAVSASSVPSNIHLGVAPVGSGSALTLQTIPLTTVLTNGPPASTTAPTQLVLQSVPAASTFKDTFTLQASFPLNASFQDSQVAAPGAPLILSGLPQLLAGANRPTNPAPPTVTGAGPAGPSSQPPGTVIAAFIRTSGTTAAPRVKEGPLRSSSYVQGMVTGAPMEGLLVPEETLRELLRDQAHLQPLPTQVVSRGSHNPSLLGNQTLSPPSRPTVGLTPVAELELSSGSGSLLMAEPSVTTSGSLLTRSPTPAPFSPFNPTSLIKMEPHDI
# Sequence of ELF1 (P32519 whole entry): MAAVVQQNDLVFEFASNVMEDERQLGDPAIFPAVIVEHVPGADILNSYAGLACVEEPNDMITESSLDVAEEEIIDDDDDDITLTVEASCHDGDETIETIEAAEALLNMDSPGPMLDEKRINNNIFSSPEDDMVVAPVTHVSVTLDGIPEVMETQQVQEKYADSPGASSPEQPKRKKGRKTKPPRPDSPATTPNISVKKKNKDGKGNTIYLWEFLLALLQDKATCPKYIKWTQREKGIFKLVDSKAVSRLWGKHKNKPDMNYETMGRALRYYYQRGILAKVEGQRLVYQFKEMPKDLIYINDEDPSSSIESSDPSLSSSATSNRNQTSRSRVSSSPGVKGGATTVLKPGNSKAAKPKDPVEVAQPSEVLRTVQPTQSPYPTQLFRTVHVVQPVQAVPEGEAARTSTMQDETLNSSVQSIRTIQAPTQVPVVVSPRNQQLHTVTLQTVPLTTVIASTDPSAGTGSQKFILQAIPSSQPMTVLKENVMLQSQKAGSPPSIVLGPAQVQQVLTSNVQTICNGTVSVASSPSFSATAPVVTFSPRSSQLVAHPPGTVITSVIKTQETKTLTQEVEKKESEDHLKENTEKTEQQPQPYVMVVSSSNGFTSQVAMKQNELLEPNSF
# Sequence of CRX (O43186 whole entry): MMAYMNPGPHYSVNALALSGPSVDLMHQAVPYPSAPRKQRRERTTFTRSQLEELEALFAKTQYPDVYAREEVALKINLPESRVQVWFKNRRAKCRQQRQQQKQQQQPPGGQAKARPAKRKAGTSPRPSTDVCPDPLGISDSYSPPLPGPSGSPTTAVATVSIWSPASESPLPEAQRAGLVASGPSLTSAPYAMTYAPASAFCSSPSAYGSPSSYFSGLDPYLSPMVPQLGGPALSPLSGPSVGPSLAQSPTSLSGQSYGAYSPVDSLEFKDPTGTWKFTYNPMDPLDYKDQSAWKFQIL
# Sequence of ETV5 (P41161 whole entry): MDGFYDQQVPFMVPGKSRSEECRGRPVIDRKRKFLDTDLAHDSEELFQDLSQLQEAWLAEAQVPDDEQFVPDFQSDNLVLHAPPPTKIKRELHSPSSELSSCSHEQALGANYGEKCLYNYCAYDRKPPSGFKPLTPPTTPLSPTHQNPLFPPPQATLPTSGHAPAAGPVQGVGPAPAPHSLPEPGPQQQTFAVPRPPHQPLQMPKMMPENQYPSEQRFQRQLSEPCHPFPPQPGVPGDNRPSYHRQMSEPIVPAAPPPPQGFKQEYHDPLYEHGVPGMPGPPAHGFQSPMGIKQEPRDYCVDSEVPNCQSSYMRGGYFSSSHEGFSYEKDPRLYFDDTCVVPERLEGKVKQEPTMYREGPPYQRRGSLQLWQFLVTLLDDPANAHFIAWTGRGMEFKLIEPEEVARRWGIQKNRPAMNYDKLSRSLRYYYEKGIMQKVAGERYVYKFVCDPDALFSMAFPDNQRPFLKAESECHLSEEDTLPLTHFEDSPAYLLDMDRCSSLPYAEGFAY
sequence,measurement,setting,value
CTTTAA,binding signal,[1],"1.37 fold enrichment (6-mer frequency, TF over GST control)"
same,binding signal,[2],"1.27 fold enrichment (6-mer frequency, TF over GST control)"
same,binding signal,[3],"1.28 fold enrichment (6-mer frequency, TF over GST control)"
same,binding signal,[4],"1.27 fold enrichment (6-mer frequency, TF over GST control)"
same,binding signal,[5],"1.33 fold enrichment (6-mer frequency, TF over GST control)"
same,binding signal,[6],"1.2 fold enrichment (6-mer frequency, TF over GST control)"
same,binding signal,[7],"1.39 fold enrichment (6-mer frequency, TF over GST control)"
same,binding signal,[8],"1.19 fold enrichment (6-mer frequency, TF over GST control)"
same,binding signal,[9],"1.28 fold enrichment (6-mer frequency, TF over GST control)"
same,binding signal,[10],"1.23 fold enrichment (6-mer frequency, TF over GST control)"
same,binding signal,[11],"1.24 fold enrichment (6-mer frequency, TF over GST control)"
same,binding signal,[12],"1.58 fold enrichment (6-mer frequency, TF over GST control)"
same,binding signal,[13],"1.36 fold enrichment (6-mer frequency, TF over GST control)"
same,binding signal,[14],"1.26 fold enrichment (6-mer frequency, TF over GST control)"
same,binding signal,[15],"1.28 fold enrichment (6-mer frequency, TF over GST control)"
same,binding signal,[16],"1.27 fold enrichment (6-mer frequency, TF over GST control)"
same,binding signal,[17],"1.39 fold enrichment (6-mer frequency, TF over GST control)"
same,binding signal,[18],"2.25 fold enrichment (6-mer frequency, TF over GST control)"
same,binding signal,[19],"1.3 fold enrichment (6-mer frequency, TF over GST control)"
